High-throughput results from PubChem BioAssay.
Pf growth 96h: P. falciparum growth inhibition at 96 hour, primary screen for plastid delayed-death inhibitors. AID 504834. Potency, µM (highest dose often 28.7 µM), for inactives: at the highest dose activity change, negative = inhibition, hits mostly inhibitors. P. falciparum luciferase reporter growth, 96 h. hit rate 6.9% among 320,000; note: potency is the fitted concentration of half-maximal effect; % is set by controls: 0 for no effect and ±100 for the full control effect
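Readout is luminescence from an integrated firefly luciferase in P. falciparum. Red cells, 2% hematocrit and 0.05% parasitemia final, were cultured with compound through two parasite generations (96 hours) at 37 C, 5% CO2.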
CHX counter: affects cycloheximide protein synthesis inhibition readout, counter-screen; max response, %; cell reporter, cycloheximide protein synthesis inhibition counterscreen; hit rate 12% among 300,000; in the data active = max response mostly above about 13%, no sharp cut-off; inactive = mostly below about 14%; note: read at 38.3 µM for the half of the compounds with a filed dose; 0% is about no effect
Shiga inhibitor: Shiga toxin inhibition; Vero cells, Shiga toxin protein synthesis inhibition reporter; inhibition, % at 38.7 µM; hit rate 9.2% among 290,000; in the data active = inhibition mostly above about 28%, no sharp cut-off; inactive = mostly below about 43%; note: 0% is about no effect
Pf growth 48h: P. falciparum growth inhibition at 48 hours (one generation) | P. falciparum luciferase growth in erythrocytes, 48 h | Potency, µM (doses to about 28.7 µM), for the others: at the top dose activity change, negative = inhibition, usual class: inhibitors | hit rate 5.9% among 310,000; note: potency is the fitted concentration of half-maximal effect; % is set by controls: 0 for no effect and ±100 for the full control effect
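Firefly luciferase activity from engineered P. falciparum reports growth; inhibitors lower the luminescent signal. Cultures contained 2% hematocrit erythrocytes at 0.1% final parasitemia.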
LmPK inhibitor: inhibitors of Leishmania mexicana pyruvate kinase. purified LmPK, Kinase-Glo ATP luminescence, 1 h. AID 1721. Q27686. hit rate 0.37% among 290,000. Potency, µM (doses to about 57.5 µM), for the others: at the highest dose activity change, negative = inhibition, most hits filed as inhibitors; note: potency is the fitted concentration of half-maximal effect; % is set by controls: 0 for no effect and ±100 for the full control effect
Target sequence (Q27686 whole entry, looked up): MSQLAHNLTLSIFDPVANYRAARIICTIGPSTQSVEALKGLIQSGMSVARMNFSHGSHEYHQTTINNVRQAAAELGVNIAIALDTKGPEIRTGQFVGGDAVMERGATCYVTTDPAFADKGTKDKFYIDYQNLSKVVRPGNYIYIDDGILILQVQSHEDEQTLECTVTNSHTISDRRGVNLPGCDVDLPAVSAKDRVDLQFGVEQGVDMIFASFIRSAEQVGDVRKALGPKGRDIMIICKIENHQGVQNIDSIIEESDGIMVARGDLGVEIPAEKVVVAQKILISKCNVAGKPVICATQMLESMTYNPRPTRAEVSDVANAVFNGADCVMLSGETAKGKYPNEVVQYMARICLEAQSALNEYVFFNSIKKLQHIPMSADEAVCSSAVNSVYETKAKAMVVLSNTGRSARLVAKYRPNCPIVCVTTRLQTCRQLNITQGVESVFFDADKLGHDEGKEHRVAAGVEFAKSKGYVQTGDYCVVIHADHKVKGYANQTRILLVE
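0.1 nM LmPK, 0.5 mM PEP, 0.1 mM ADP; 50 mM imidazole pH 7.2, 7 mM MgCl2, 50 mM KCl; 1 h RT. Kinase-Glo luminescence readout, normalized to no-enzyme (full inhibition) and uninhibited wells.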
Starred values were filed as active, the others as inactive; ? = inconclusive; · = no result shown; [ ] = dose if it differs, or a comment. The list is not random: actives were taken first. Their share in the collection is about 22%. Unless noted, calls come from the whole dose curve; as a rule, active = well fitted inhibition curve with a large enough effect; inconclusive = small, poorly fitted or top-dose-only effect, or another doubt; inactive = no such curve, though single readings can be large or run the other way.

SMILES	Pf growth 96h	CHX counter	Shiga inhibitor	Pf growth 48h	LmPK inhibitor
COc1ccc(CNC(=O)CSc2nc3[nH]ncc3c(=O)n2-c2ccccc2Br)cc1	?	-1	19	?	0%[11.5 µM]
O=C(COC(=O)Cc1ccc(Cl)cc1)Nc1cc(S(=O)(=O)N2CCOCC2)ccc1N1CCCC1	-20%	-2	-7	9%	2%
CC(=O)N1CCN(c2ccccc2NC(=O)COc2cc(C)ccc2C(C)C)CC1	·	-3	-2	?	6%
O=C(Cn1nnc2ccccc21)c1ccc([N+](=O)[O-])cc1	13%	5	13	18%	2%
CC1(C)CC(N2CCCC2)=CC(=[N+]2CCCC2)C1	0.33µM*	6	-4	1.5µM*	-1%
O=C(N/N=C/c1ccccn1)c1cc(C2CC2)[nH]n1	13%	38*	111*	264%	-1%
CCOC(=O)C1(Cc2cccc(Cl)c2)CCCN(C(=O)c2cnn(CC)c2)C1 (stereo not given)	15%	22*	39*	-4%	-5%
Cc1cc(C)c2c(CN3CCN(C/C=C/c4ccccc4)CC3)cc(=O)oc2c1	7.4µM*	-3	-18	9.3µM*	2%
COc1ccc(NC(=O)CN(C)C(=O)CCCNC(=O)c2ccc(Cl)cc2)cc1	54%	·	·	34%	·
N#CC(C(=O)NC1CCCCC1)=C1CCCCCC1	26%	-1	8	-2%	-2%
Cc1cccc(-n2nc([N+](=O)[O-])c(=NC3CCN(Cc4ccccc4)CC3)n2O)c1	?	-1	-9	?	1%
CCC(C)[C@H]1COCCS(=O)(=O)N1Cc1ccccc1 (stereo not given in full)	-4%	7	10	8%	-3%
Cc1ccc(NC(=O)C(=O)C2C(=O)Nc3ccccc32)cc1 (stereo not given)	52%	11*	22	104%	-7%
COc1ccc(/C=C2\N=C(C)OC2=O)cc1[N+](=O)[O-]	?	1	-3	18%	2%
CCOc1cc(-c2nc3ccccc3s2)ccc1O	1%	56*	65*	10%	0%
COC(=O)c1ccc(Cl)c(NC(=O)NC23CC4CC(CC(C4)C2)C3)c1	0.66µM*	0	22	·	0%
COc1ccccc1NC(=O)Nc1nnc(CC(=O)Nc2ccccc2)s1	27%	-2	-33	?	0%
CCC(C)(C)n1nnnc1C(c1cc2ccc(OC)cc2[nH]c1=O)N1CCc2ccccc21 (stereo not given)	32%	19	-8	5.2µM*	2%
Cc1cc(C=C2C(=O)N(C)C(=S)N(C)C2=O)c(C)n1C1CCCCC1	?	-2	-8	-9%	5%
COCCN(CCOC)c1ncnc2c1cnn2-c1ccccc1	64%	15*	34*	46%	1%
COc1ccc(CCNS(=O)(=O)c2cc3c4c(c2)CC(=O)N4CCC3)cc1	-6%	-4	-3	9.3µM*	5%
O=C(CCCc1ccccc1)Nc1cccnc1	21%	19*	66*	·	-2%
CCCCn1c(N)c(N(CCC(C)C)C(=O)CN2C(=O)C3CCCCC3C2=O)c(=O)[nH]c1=O (stereo not given)	-6%	-2	-6	2%	-3%
CCOC(=O)c1ccc2c(c1)n(CC)c(/C=C/N(C)c1ccccc1)[n+]2CC	-1%	-3	-9	1.2µM*	3%
CCCc1ccc(S(=O)(=O)N(C)S(=O)(=O)c2ccc(F)cc2)cc1	?	-3	13	?	-1%
SMILES	Pf growth 96h	CHX counter	Shiga inhibitor	Pf growth 48h	LmPK inhibitor
CC(=O)c1ccc(OCc2cc(C(=O)NCCc3ccc(Cl)cc3)no2)cc1	-20%	19*	48*	6%	8%
Cc1ccccc1C(=O)NC1CCN(C(=O)Nc2ccccc2Cl)CC1	-18%	1	8	35%	6%
COc1cccc(CN2CCc3ccc(NC(=O)CCc4ccc(C)cc4)cc3C2)c1O	?	14	-3	?	0%
Cn1c(SCC(=O)c2ccc(O)c(O)c2)nnc1-c1cccs1	?	26*	11	?	-3%
Cc1cccc(Nc2nn3c(=O)c4ccccc4nc3s2)c1	19%	14	55*	87%	4%
Cc1ccc(C(=O)c2coc3ccc(OCC(=O)O)cc23)cc1	·	22*	35*	6%	-10%
NC(=O)c1ccc(NC(=O)CN2CCN(C(=O)c3ccco3)CC2)cc1	2.3µM*	-7	-2	12%	-10%
NC(=O)c1ccc[n+](CC(=O)c2ccc(F)cc2)c1	57%	-2	-4	59%	4%
CCOC(=O)C1CCN(S(=O)(=O)c2ccc3c(c2)CC(=O)N3)CC1	0%	1	-2	12µM*	-8%
CCn1cc(Cl)c(C(=O)Nc2c(C)nn(Cc3c(F)c(F)c(F)c(F)c3F)c2C)n1	-7%	2	6	-12%	0%
Cc1ccc(N(Cc2ccccc2)C(=O)c2ccc(S(=O)(=O)N3CCOCC3)cc2)cc1	?	·	·	13µM*	·
COc1ccc(CC(=O)Nc2ccc(/C(C)=N\NC(=O)c3ccc(Br)o3)cc2)cc1	?	42*	44*	-26%	0%
NC(=O)N/N=C/c1ccc(-c2cccc(C(F)(F)F)c2)o1	74%	48	38*	34%	-8%
COc1ccc(F)cc1S(=O)(=O)Nc1cc2c3c(c1)CCN3C(=O)CC2	-5%	·	·	10%	·
CNC(=O)C1Cc2ccccc2CN1S(=O)(=O)c1cccs1 (stereo not given)	22%	-2	-15	-2%	-1%
CCc1ccc(NC(=O)[C@H](C)NC(=O)C2CCN(C(=O)[C@@H](N)Cc3ccccc3)CC2)cc1	61%	16*	23*	26%	0%
CS(=O)(=O)c1ccc(C(=O)OCC(=O)N2CCCc3ccccc32)cc1	30%	·	·	-1%	·
Cc1cccc(C(C)C)c1NC(=O)c1cc2ccccc2o1	?	-6	-18	?	1%
CCOc1ccc(C(C)=O)cc1CN1C(=O)C(=O)N(CC)C1=O	?	-1	-11	?	-3%
CC(=O)Nc1ccc(SCCN2CC[C@@H](C)CCC2=O)cc1	31%	·	·	60%	·
Cc1ccc(C2C(C(=O)c3ccco3)=C(O)C(=O)N2c2ncccn2)cc1 (stereo not given)	38%	9	1	86%	-3%
Cc1cccc(NC(=O)N2CCCc3ccccc32)c1C	8%	36*	46	22%	4%
c1ccc2nc(-c3nc4ccccc4o3)ccc2c1	·	6	10	-4%	3.2µM*
NC(=O)C1CCN(C(=O)CSc2nc3ccccc3o2)CC1	7%	-2	4	25%	-3%
CCOC(=O)c1c[nH]c2c(C(F)(F)F)cccc2c1=O	?	-3	-1	7%	-8%
